ASM inhibitor = Inhibitors of Secretory Acid Sphingomyelinase (S-ASM): qHTS; hit rate 0.006% among 340,000; Potency, µM (highest dose often 57.5 µM), for inactives: at the top dose activity change, negative = inhibition, most hits filed as inhibitors; Sphingomyelin phosphodiesterase (Homo sapiens), P17405; placental ASM, HMU-PC fluorogenic substrate, 60 min; note: potency is the fitted concentration of half-maximal effect
Target sequence (P17405 47-631 limits assumed): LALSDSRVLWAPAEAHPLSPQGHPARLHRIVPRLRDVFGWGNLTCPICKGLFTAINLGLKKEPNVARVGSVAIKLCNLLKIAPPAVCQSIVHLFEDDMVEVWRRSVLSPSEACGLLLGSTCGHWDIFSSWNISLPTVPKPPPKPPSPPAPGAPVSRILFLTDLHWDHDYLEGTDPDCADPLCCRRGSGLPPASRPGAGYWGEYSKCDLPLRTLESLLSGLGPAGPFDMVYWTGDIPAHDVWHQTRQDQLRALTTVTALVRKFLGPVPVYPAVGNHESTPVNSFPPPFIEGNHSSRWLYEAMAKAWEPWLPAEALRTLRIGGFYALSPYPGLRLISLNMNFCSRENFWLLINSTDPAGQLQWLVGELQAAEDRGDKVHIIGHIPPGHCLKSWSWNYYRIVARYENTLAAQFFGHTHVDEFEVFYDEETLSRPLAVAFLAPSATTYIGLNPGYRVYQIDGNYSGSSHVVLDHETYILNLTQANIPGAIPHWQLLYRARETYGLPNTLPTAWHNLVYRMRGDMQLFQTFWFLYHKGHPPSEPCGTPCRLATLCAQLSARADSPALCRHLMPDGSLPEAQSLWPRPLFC
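Human placenta-derived ASM preincubated with compound 10 min at room temperature, then reacted with 9 uM (final) fluorogenic HMU-PC substrate for 60 min at 37 C. Stop solution raises pH to 10; fluorescence read at Ex 386/Em 447 nm.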
TGFb SMAD3 inh = qHTS for Inhibitors of TGF-b. HepG2 CAGA-GFP TGF-b/SMAD3 reporter, GFP fluorescence, 18 h; TGF-beta stimulated, 500 pg/mL final. Potency, µM (doses to about 46.1 µM), for inactives: top-dose activity, negative = inhibition, most hits filed as inhibitors. hit rate 1.2% among 410,000. AID 588855, 2011; note: potency is the fitted concentration of half-maximal effect; % is set by controls: 0 for no effect and ±100 for the full control effect; nearly all actives have a fitted effect of over 65% in size
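GFP signal (ex488/em500-530) from TGF-beta-stimulated HEPG2 CAGA-GFP cells, 500 pg/mL final, 18 h at 37 degrees C in DMEM plus 1% FBS, normalized to unstimulated and DMSO-stimulated controls.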
HepG2 viability = qHTS for Inhibitors of TGF-b: Cytotox Counterscreen. Potency, µM (highest dose often 46.1 µM), for the others: top-dose activity change, negative = cytotoxicity, most hits filed as cytotoxic. AID 588856, 2011. hit rate 0.76% among 410,000. HepG2 CAGA-GFP viability, ATP luminescence, 18 h; note: potency is the fitted concentration of half-maximal effect
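HepG2 CAGA-GFP cells (1000/well, DMEM with 1% FBS) received compound, then TGF-beta at 500 pg/mL final, and were incubated 18 hours at 37 degrees C. Viability was read by CellTiter-Glo luminescence. Media-only wells were set as complete cell-killing and DMSO as no toxicity.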
IL1B secr inh = qHTS for Inhibitors of Inflammasome Signaling: IL-1-beta AlphaLISA Primary Screen; THP-1 LPS/ATP IL-1B secretion, AlphaLISA, 16 h; active compounds read low; activity change, % at 57.5 µM; hit rate 4.7% among 360,000; in the data active = activity change below about -50%; inconclusive = mostly about -30% to -49%; note: % is set by controls: 0 for no effect and ±100 for the full control effect
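THP-1 cells pretreated 1 hr with compounds (up to 57.5 uM final), then stimulated with LPS (250 ng/mL final) plus ATP (1.25 mM final); secreted IL-1B measured by AlphaLISA after 16 hr, decreased signal indicating inhibition.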
DT40 TDP1 no CPT = qHTS for Inhibitors of human tyrosyl-DNA phosphodiesterase 1 (TDP1): qHTS in cells in absence of CPT | DT40 Tdp1-/- hTDP1 cells, no CPT, ATP luminescence, 48 h | hit rate 15% among 420,000 | Potency, µM (doses to about 46.2 µM), inactives show at the highest dose activity change, negative = growth inhibition, actives largely listed as inhibitors | AID 686978, 2013; note: potency is the fitted concentration of half-maximal effect; % is set by controls: 0 for no effect and ±100 for the full control effect; nearly all actives have a fitted effect of over 55% in size
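Readout: luminescence from CellTiter-Glo after 30 min in the dark at RT. Cells: DT40 Tdp1-/- with stable hTDP1, 400/well. Exposure: compounds alone, ≥48 hr, 37 °C.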
TDP1 cell CPT = qHTS for Inhibitors of human tyrosyl-DNA phosphodiesterase 1 (TDP1): qHTS in cells in presence of CPT; chicken DT40 Tdp1-/-;hTDP1 cells + 20 nM CPT, ATP luminescence, 48 h; Potency, µM (series often up to 46.2 µM), inactives show at the top dose activity change, negative = growth inhibition, actives largely listed as inhibitors; hit rate 12% among 420,000; AID 686979, 2013; note: potency is the fitted concentration of half-maximal effect; % is set by controls: 0 for no effect and ±100 for the full control effect; nearly all actives have a fitted effect of over 55% in size
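Cell growth measured by CellTiter-Glo luminescence after a minimum 48 h, 37 C compound exposure with 20 nM CPT in Tdp1-knockout DT40 cells stably expressing hTDP1, seeded 400/well; qHTS titration format.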
Active calls of the source: *; ? = inconclusive; . = no result shown; ! = not confirmed by another sample; [ ] = dose if it differs, or a comment. Hits are enriched below; roughly 19% of the tested compounds scored in any of these assays. Unless noted, calls come from the whole dose curve; as a rule, active = well fitted curve in the direction sought with a large enough effect; inconclusive = small, poorly fitted or top-dose-only effect, or another doubt; inactive = no such curve, though single readings can be large; an effect the other way counts as inactive or inconclusive.

SMILES	ASM inhibitor	TGFb SMAD3 inh	HepG2 viability	IL1B secr inh	DT40 TDP1 no CPT	TDP1 cell CPT
CC(=O)Nc1ccc(NC(=O)CCc2c(C)nc3c(c(C)nn3-c3ccccc3)c2C)cc1	.	29.7%	6.2%	.	-23.8%	-16.4%
O=c1[nH]c(=O)c2nc3c4ccccc4c4ccccc4c3nc2[nH]1	276.3%	17.4%	-31.2%	-7.3	5.17µM*	8.2µM*
CCOC(=O)C1CCCN(S(=O)(=O)c2cc(OCC(=O)NC3CCCCC3)c(C)cc2Cl)C1 (stereo not given)	-6.1%	-4.6%	17.0%	-6.6	18.4µM*	18.4µM*
COc1cc(NC(=O)c2cnc(N)o2)cc(C(=O)Nc2cccc(C(F)(F)F)c2)c1	-15.8%	?	-51.7%	-21.3	13µM*!	20.6µM*!
Cc1cc(C(=O)Nc2ccc(C(C)C)cc2)c2c(C)nn(-c3ccccc3)c2n1	.	0.6%	-17.6%	.	.	.
N/C(=C\C(=O)c1cc(Cl)ccc1O)C(Cl)(Cl)Cl	-1.4%	10µM*	-89.0%	0.0	3.26µM*	3.66µM*
CN1CCN(C(=O)c2cc3c(c(-c4cccc(C#CC(C)(C)O)c4)n2)[C@H](CCO)N(S(=O)C(C)(C)C)C3)CC1 (stereo not given in full)	.	-1.7%	0.9%	-10.9	5.7%	2.2%
CCOc1ccccc1CN1CCNC(=O)C1CC(=O)N(C)Cc1nonc1C (stereo not given)	3.9%	?	-0.3%	-57.2*	1.0%	?
COC(=O)C1CN(C(=O)C(C)Oc2ccc(F)cc2)c2ccccc2O1 (stereo not given)	2.6%	0.0%	4.6%	23.9	1.7%	4.5%
CCS(=O)(=O)N1CCN=C1SC(C)c1ccccc1 (stereo not given)	-0.8%	7.4%	-40.2%	14.0	-6.1%	-3.3%
CCOc1ccc(NC(=O)CCC(=O)N2CCSc3ccccc32)cc1	2.0%	-3.8%	-2.7%	0.0	16.4µM*	16.4µM*
CCCCCCCCCCCCN1[C@@H](CC(=O)O)c2cc(F)ccc2S1(=O)=O	6.4%	-10.0%	-28.9%	52.2	2.6%	?
CC(NC(=O)Cc1cccs1)C(c1cccs1)N1CCN(c2ccccc2F)CC1 (stereo not given)	-0.1%	-9.8%	-12.0%	-3.0	?	17.8µM*
CC(NC(=O)c1sc2cc([N+](=O)[O-])ccc2c1Cl)C(C)(C)C (stereo not given)	-2.0%	17.8%	-3.1%	?	4.11µM*	5.17µM*
O=C(OCc1ccc(F)cc1)c1cc(S(=O)(=O)N2CCCCC2)ccc1N1CCOCC1	.	-7.7%	3.8%	-5.1	11.6µM*	29.1µM*
COc1ccc(CN2CCCC(n3cc(C(=O)NC4CCCC4)nn3)C2)c2ccccc12 (stereo not given)	.	.	.	.	-11.2%	1.9%
Cc1ccc([N+](=O)[O-])cc1CN1CCN(c2ncc(Cc3ccccc3)cn2)CC1	.	.	.	58.1	?	?
CCCCOc1ccc(C(=O)NCC(=O)NCC(c2ccco2)N2CCCCC2)cc1 (stereo not given)	.	?	-23.6%	9.8	-13.3%	?
CCn1c(SC)nc2cc(S(=O)(=O)N3CCCCC3)ccc21	-2.4%	-1.2%	-24.7%	-11.5	-24.7%	1.64µM*
CN(C)c1ccc(CNC(=O)CCS(=O)(=O)c2ccc3c(c2)n(C)c(=O)c(=O)n3C)cc1	-1.9%	5.1%	-1.7%	-0.2	-2.5%	-10.1%
CCN(CC(=O)NCc1ccc(F)cc1)C(=O)c1ccc(Cl)cc1	-0.1%	-2.9%	-19.2%	-5.9	2.5%	-15.8%
COc1ccc(N2c3ccccc3CN(Cc3ccccc3)[C@@H](C)[C@H]2Cc2cccnc2)cc1	.	?	-49.2%	22.8	20.6µM*	?
O=C(O)c1ccccc1SCCS(=O)(=O)c1ccc(Cl)cc1Cl	5.2%	4.6%	2.5%	35.5	-28.1%	3.2%
CC(C)(C)NNC(=S)Nc1cccc(C(F)(F)F)c1	2.9%	?	-9.5%	?	1.16µM*	3.26µM*
C[C@@H]1CC[C@]2(O[C@@H](CCO)C[C@@H](O)[C@@H]2O)O1	0.2%	16.9%	-1.5%	23.4	-3.3%	-18.7%
SMILES	ASM inhibitor	TGFb SMAD3 inh	HepG2 viability	IL1B secr inh	DT40 TDP1 no CPT	TDP1 cell CPT
NC(=O)c1cc(C(=O)Cc2ccc(Cl)cc2)c[nH]1	-1.4%	12.3%	5.2%	-3.9	-20.6%	0.1%
CCNc1ncc2nc(-c3ccccc3)c(=O)n(Cc3cccc(OC)c3)c2n1	.	.	.	.	1.2%	1.8%
COc1ccc(NC(=O)Cn2c(=O)n(Cc3ccccc3Cl)c(=O)c3cc(OC)c(OC)cc32)cc1	.	4.9%	2.9%	.	?	?
O=C(O)c1nn(-c2ccccc2)nc1-c1nn(-c2ccccc2)nc1C(=O)O	14.2%	1.4%	7.3%	3.0	0.9%	-7.1%
COC(=O)c1[nH]c2c(c1C)C(=O)CC(c1cc(OC)ccc1OC)C2 (stereo not given)	-1.0%	-3.4%	1.5%	40.8	2.91µM*	3.26µM*
NC(=O)CC[C@H](NC(=O)c1ccc(F)cc1)C(=O)OCC(=O)NCc1ccc2c(c1)OCO2	0.7%	-1.4%	0.6%	9.5	-1.7%	-6.3%
COc1ccc(OCc2cccc(C(=O)O)c2)cc1	5.1%	3.3%	-57.1%	0.7	?	?
Cc1cccc(Nc2nc(-c3c(C)nc4ccccn34)cs2)c1	-1.7%	?	-42.6%	-96.1*	11.2µM*	13µM*
Oc1ccccc1N1CCN(C(c2ccccc2)c2ccccc2)CC1	-17.0%	-13.7%	1.9%	?	?	?
Cc1cc2cc(CNC(=O)c3ccc(C)c([N+](=O)[O-])c3)ccc2[nH]1	-9.9%	1.3%	31.6%	-21.3	10.3µM*	20.6µM*
CC(=O)OCCNc1cc(Sc2nc3ccccc3[nH]2)c2nonc2c1[N+](=O)[O-]	-6.9%	?	-31.6%	-101.2*	4.11µM*	2.31µM*
O=C(CC1C(=O)NCCN1Cc1ccc(-c2ccccc2)cc1)NC1CCC1 (stereo not given)	0.4%	-2.4%	-18.9%	-20.9	14.6µM*	-27.6%
C[C@@H]1CN([C@H](C)CO)C(=O)c2c(c3ccccc3n2C)-c2ccccc2CO[C@H]1CN(C)Cc1ccc(Oc2ccccc2)cc1	.	15.8µM*	-52.1%	-19.5	25.9µM*	?
COc1ccccc1OC1=NS(=O)(=O)c2ccccc21	4.1%	11.3%	2.5%	-1.2	13µM*	20.6µM*
COc1cc(-c2nc(Cn3nnc(C(=O)Nc4cc(C)cc(C)c4)c3C)c(C)o2)cc(OC)c1OC	.	-6.7%	-6.8%	.	11.6µM*	?

Source: PubChem
